# Measurements as given in article PMC4336329 (PLoS ONE, 2015).
# Screen size: about 310,000 compounds; about 14,000 (4.5%) showed an effect of 50% or more. The effect is printed as a negative number. Shown is part of a subset that was picked to be rich in strong results.
# Target: human ether-à-go-go-related gene (hERG) potassium channel (human, UniProt Q12809)
# Assay: primary screen, population patch clamp on CHO cells stably expressing hERG; higher = less effect of the substance
# 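Further: peak tail current of the secondary pulse compared with the same well before compound.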
# Sequence of human ether-à-go-go-related gene (hERG) potassium channel (Q12809 whole entry, looked up): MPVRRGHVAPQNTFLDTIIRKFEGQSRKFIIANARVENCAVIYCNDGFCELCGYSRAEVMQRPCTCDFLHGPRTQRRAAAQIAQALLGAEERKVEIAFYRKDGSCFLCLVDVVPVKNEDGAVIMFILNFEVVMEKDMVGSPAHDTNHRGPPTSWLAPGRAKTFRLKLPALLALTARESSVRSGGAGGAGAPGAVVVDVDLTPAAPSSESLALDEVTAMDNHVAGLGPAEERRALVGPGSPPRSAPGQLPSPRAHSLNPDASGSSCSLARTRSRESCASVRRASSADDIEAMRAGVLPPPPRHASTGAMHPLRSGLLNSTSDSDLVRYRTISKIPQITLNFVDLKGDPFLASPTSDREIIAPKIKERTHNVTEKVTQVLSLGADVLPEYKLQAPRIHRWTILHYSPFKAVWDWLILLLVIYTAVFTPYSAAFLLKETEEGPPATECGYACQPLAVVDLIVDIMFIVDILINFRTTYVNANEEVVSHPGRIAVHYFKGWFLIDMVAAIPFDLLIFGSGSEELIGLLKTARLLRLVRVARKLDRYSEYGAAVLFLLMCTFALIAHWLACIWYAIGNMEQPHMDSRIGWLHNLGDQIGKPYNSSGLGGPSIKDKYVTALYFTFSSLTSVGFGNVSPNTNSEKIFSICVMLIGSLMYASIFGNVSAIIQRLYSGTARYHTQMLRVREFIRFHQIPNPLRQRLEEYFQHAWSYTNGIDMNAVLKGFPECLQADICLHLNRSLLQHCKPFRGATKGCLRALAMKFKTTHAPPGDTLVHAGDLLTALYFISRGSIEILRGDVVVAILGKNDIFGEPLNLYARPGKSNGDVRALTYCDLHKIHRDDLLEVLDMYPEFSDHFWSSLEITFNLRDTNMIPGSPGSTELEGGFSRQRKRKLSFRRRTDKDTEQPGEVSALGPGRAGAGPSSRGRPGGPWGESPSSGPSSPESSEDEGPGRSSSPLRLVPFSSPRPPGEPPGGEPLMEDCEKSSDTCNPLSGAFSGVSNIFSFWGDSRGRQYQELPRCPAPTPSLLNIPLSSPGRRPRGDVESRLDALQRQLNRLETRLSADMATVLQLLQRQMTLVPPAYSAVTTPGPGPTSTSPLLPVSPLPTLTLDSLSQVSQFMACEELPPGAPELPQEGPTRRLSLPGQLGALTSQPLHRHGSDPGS
row,SMILES,"hERG current change (%, negative = inhibition) at 10uM"
1,COC(=O)c1ccc(-n2cncn2)c([N+](=O)[O-])c1,12%
2,CN(Cc1ccccc1)C(=O)c1ccccc1NC(=O)c1ccccc1,-12.7%
3,NC(=O)C1CCN(C(=O)Cc2ccsc2)CC1,-1.15%
4,Cc1ccccc1C1c2[nH]c3ccccc3c2CCN1Cc1cccn1-c1ncccn1 (centres unmarked),-46.3%
5,O=C(COC(=O)C1CC2C=CC1C2)Nc1cccc(S(=O)(=O)N2CCCCCC2)c1 (centres unmarked),-23.2%
6,Cc1ccc(C2(CCNS(=O)(=O)c3ccc(C)cc3)CCOC(C(C)C)C2)cc1 (centres unmarked),-53.5%
7,Clc1ccc(OCCCCN2CCCCC2)cc1.O=C(O)C(=O)O,-65.5%
8,CC(C)CCN(C(=S)Nc1cccc(F)c1)C1CCN(C(C)C)CC1,-42.9%
9,CCCCNC(=O)N1CCN(c2ccccc2OCC)CC1,-0.115%
10,COc1cc(/C=N/Nc2ccc([N+](=O)[O-])cc2S(=O)(=O)N2CCOCC2)cc(OC)c1OC,-3.33%
11,COc1cc(CC(=O)O)ccc1OCc1ccccc1,4.35%
12,CC(=O)Nc1ccc2c(c1)OCCOCCOc1cc(NC(C)=O)ccc1OCCOCCOCCO2,-2.81%
13,CC1CN(c2ccc(Cl)cc2[N+](=O)[O-])CCN1S(C)(=O)=O (centres unmarked),-41.2%
14,CCCCNC(=O)CSc1nc2cc3c(cc2c(=O)n1Cc1ccco1)OCO3,-10.8%
15,CCCCCn1nc(C(=O)N2CCc3ccccc32)c2ccccc2c1=O,-3.43%
16,O=C1c2ccccc2C(=O)N1CCC(c1ccc(F)cc1)c1ccco1 (centres unmarked),-6.1%
17,O=C(O)c1cc(-c2ccccc2)nc(-c2ccccc2)c1,22.5%
18,COc1cccc(OCc2cc(C(=O)NCCN3CCCCC3CO)no2)c1 (centres unmarked),2.5%
19,CN(Cc1nccs1)C(=O)C1CCC(=O)N(CCc2cccc(F)c2)C1 (centres unmarked),-12.4%
20,Fc1ccccc1Nc1ncnc2c1nnn2Cc1ccccc1,-20%
21,COc1ccc(CCNC(=O)CS(=O)Cc2nc(-c3ccccc3F)oc2C)cc1OC (centres unmarked),13%
22,CC(NC(=O)c1cccc(S(=O)(=O)N2CCc3ccccc32)c1)c1ccco1 (centres unmarked),-48%
23,O=C(COc1ccccc1C(=O)Nc1ccccc1)NCCc1ccccc1,34.4%

row,SMILES,"hERG current change (%, negative = inhibition) at 10uM"
1,O=C(COc1ccc2ccccc2c1)Nc1ccccc1C(=O)O,26.6%
2,Cc1csc(NC(=O)CSc2nnc(-c3cccs3)n2C)n1,-60.5%
3,CCn1nc(C)c(CN2CCc3c([nH]c4ccccc34)C2c2ccc(F)c(OC)c2)c1C (centres unmarked),-48.2%
4,COc1ccc(C2=CC(c3c(C)nn(-c4ccccc4)c3Cl)n3nnnc3N2)cc1OC (centres unmarked),11.4%
5,COCCn1c(-c2ccc(F)cc2)nc2cccnc21,12.1%
6,COc1cc(CNCc2cccnc2)ccc1OCc1ccccc1.Cl,-21.8%
7,Cc1ccc(C2(CCN)CCOC(C(C)C)C2)cc1 (centres unmarked),17%
8,CCCCOC(=O)c1ccc(NC(=O)CSc2nncn2C)cc1,-4.57%
9,COc1nc(N/N=C/c2ccccc2F)nc(N2CCCCC2)n1,-15.6%
10,Cc1ccc(NC(=S)NCC2CCCO2)cc1C (centres unmarked),-1.97%
11,CCN1CCN(CCOc2cccc(Cl)c2Cl)CC1.O=C(O)C(=O)O,-3.27%
12,N#CC[C@H](c1ccccc1)N1CCN(Cc2ccccc2)CCC1=O,-1.88%
13,CC(=O)c1cccc(NC(=O)CN(C)S(=O)(=O)c2ccccc2)c1,-11.5%
14,Cn1c(SCC(=O)NC2CC2)nnc1C(F)(F)F,-1.32%
15,COc1ccc(C[C@H]2CN3C(=NC[C@@H]3C(C)C)N2CCNC(=O)c2ccc(C)c(Br)c2)cc1,-79%
16,NC(=O)c1cnn2c(-c3cccc(C(F)(F)F)c3)ccnc12,-2.33%
17,COc1ccc(CN(C)C(=O)C2CCN(C(=O)Nc3ccccc3)CC2)cc1OC,-1.53%
18,O=C(N/N=C\c1cc(Br)cs1)c1ccncc1,-6.73%
19,Cc1ccc(S(=O)(=O)N2CCN(C(=O)c3c(-c4ccccc4)noc3C)CC2)cc1,-4.97%
20,CCOc1ccc(NC(=O)COc2nsnc2N2CCCCC2)cc1,21.6%
21,O=C(c1cn(-c2ccccc2)nc1-c1cccnc1)N1CCN(S(=O)(=O)c2ccccc2F)CC1,-70.5%
22,COC(=O)CCC(=O)N1CCCC(N2CCN(c3cccc(C(F)(F)F)c3)CC2)C1 (centres unmarked),-35.8%
23,CCOC(=O)N1CCN(C(=O)c2ccc3nc(N4CCCCC4)sc3c2)CC1,-15.7%

row,SMILES,"hERG current change (%, negative = inhibition) at 10uM"
1,Cl.c1ccc(SCCOCCN2CCOCC2)cc1,14.3%
2,COc1ccc(CCC(C)NCC2CCCCC2)cc1 (centres unmarked),-14.9%
3,COC(=O)Cn1cc(C(=O)C2CC2)c2ccccc21,2.2%
4,O=C(O)C(=O)O.O=[N+]([O-])c1ccc(S(=O)(=O)N(CCCN2CCOCC2)Cc2cccs2)cc1,-70.6%
5,CCN1CCN(CCNC(=O)c2ccc(CS(=O)(=O)c3c(Cl)cccc3Cl)o2)CC1,-8.19%
6,COc1ccc(CNC(=O)C2(CC3CC(c4ccccc4)=NO3)CCN(C(=O)C3(C)CC3)CC2)cc1 (centres unmarked),-67%
7,c1ccc(CCCN2CCOCC2)cc1,22.1%
8,O=C(NC1CC1)C1=C[C@@H](c2coc3ccccc3c2=O)C[C@@H](OCCCCO)O1,-23.8%
9,COc1cccc(C(=O)NC2CC3CCCC(C2)N3CC(=O)Nc2ccccc2C(F)(F)F)c1 (centres unmarked),15.8%
10,COc1ccc(Cl)cc1N(CC(=O)N1CCN(Cc2ccccc2)CC1)S(C)(=O)=O,-7.28%
11,Cc1ccc2nc(SCC(=O)N/N=C/c3ccco3)cc(C)c2c1,10.4%
12,CCC(C)[C@H](N)c1nnc(SCC(=O)c2ccc(Cl)cc2)o1 (some centres unmarked),-52.5%
13,COCc1nnc(NC(=O)c2cc(C(=O)OC)cc([N+](=O)[O-])c2)s1,-2.76%
14,Cc1ccccc1OCC(O)CN1CCN(CC(O)COc2ccccc2C)CC1 (centres unmarked),-81.6%
15,CN1CCN(Cc2cc(=O)oc3ccc(Cl)cc23)CC1,-16.7%
16,S=c1nccc(-c2ccc(Cl)cc2)[nH]1,15.4%
17,COc1cc2c(cc1OC)C(c1cc(OC)c(OC)cc1[N+](=O)[O-])N(C(C)=O)CC2 (centres unmarked),26%
18,CCC(NC(=O)COc1ccc([N+](=O)[O-])cc1)c1ccccc1 (centres unmarked),-50.7%
19,COc1ccc(CNc2ccc(-c3ccccc3OC)nn2)cc1,-13.1%
20,CN(Cc1nc(-c2cccnc2)no1)S(=O)(=O)c1ccc(Br)cc1,-46%
21,CC(=O)Nc1sc(NC(=O)c2ccccc2)nc1-c1cccs1,0.00438%
22,C#CCOc1c(Cl)cc(/C=N/O)cc1OC,4.04%
23,Cc1ccc(S(=O)(=O)N(C)C)cc1NC(=O)C1Cc2ccccc2CN1C(=O)c1ccco1 (centres unmarked),-9.91%

row,SMILES,"hERG current change (%, negative = inhibition) at 10uM"
1,CCc1ccc(NC(=O)Cn2nc(C)n3cccc3c2=O)cc1,15%
2,COc1cc(SC)ccc1C(=O)N1CCN(Cc2ccccc2)CC1,-62.7%
3,Cc1ccc(-c2sc(-c3ccccc3)nc2CC(=O)Nc2ccccc2F)cc1,6.09%
4,Cc1c(C)c(C)c2[nH]c(=S)[nH]c2c1C,24.9%
5,O=C(CN1CCC(c2nc3ccccc3s2)CC1)NCc1ccccc1,-67.5%
6,Cc1cccc(C)c1NC(=O)C1(N(Cc2ccco2)C(=O)c2ccccn2)CCCC1,5.95%
7,O=[N+]([O-])c1ccc(N2CCN(Cc3cccc([N+](=O)[O-])c3)CC2)cc1,-71.8%
8,COc1ccc(C(=O)/C(=C\c2ccco2)N2C=CC=CC2=C(C#N)C#N)cc1,-72%
9,CC(C)C(=O)N1CCN(c2ccccc2NC(=O)COc2ccccc2)CC1,-57.6%
10,CNc1nc(Sc2ccc(C)cc2)cc(C(F)(F)F)n1,15.5%
11,O=C(COC(=O)c1ccc2ncsc2c1)NCc1cccc(Cl)c1,-11.2%
12,COC(=O)c1cc(C(=O)OC)cc(-n2c(C)cc(C(=O)CC#N)c2C)c1,-31.2%
13,O=C(C1CCCN(S(=O)(=O)c2ccc(F)cc2)C1)N(Cc1cccs1)C1CC1 (centres unmarked),-78.2%
14,O=C(NC1CCN(C(=O)Nc2ccccc2Cl)CC1)c1ccccc1,4.22%
15,COc1ccc(OCCOCCN2CCc3ccccc3C2)cc1,-69.9%
16,CN(C)CCCNCC(=O)NN(c1ccccc1)c1ccccc1.O=C(O)C(=O)O,-17.4%
17,C/C(=N\NC(=O)CNc1cccc2ccccc12)c1ccccc1,10.2%
18,CSCCC(NS(=O)(=O)c1ccc(C)cc1)C(=O)Nc1ccc(C)cn1 (centres unmarked),2.68%
19,Cc1cc(C)c(S(=O)(=O)c2ccccc2)c(=O)[nH]1,20.6%
20,Cc1cccc(NC(=O)CCCCCN2C(=O)[C@@H]3Cc4ccccc4CN3C2=O)c1,-21.7%
